{"source": "PubChem BioAssay (NCATS)", "note": "Results filed as inconclusive are left out. Where a call stands in place of a potency, no number is given. Calls of active or inactive are those of the source. Calls come from the whole dose curve; as a rule, active = well fitted inhibition curve with a large enough effect; inconclusive = small, poorly fitted or top-dose-only effect; inactive = flat fitted curve, though single readings scatter."}
{"target": "Glutathione peroxidase 1 (Homo sapiens) (UniProt P07203)", "sequence (P07203 whole entry, looked up)": "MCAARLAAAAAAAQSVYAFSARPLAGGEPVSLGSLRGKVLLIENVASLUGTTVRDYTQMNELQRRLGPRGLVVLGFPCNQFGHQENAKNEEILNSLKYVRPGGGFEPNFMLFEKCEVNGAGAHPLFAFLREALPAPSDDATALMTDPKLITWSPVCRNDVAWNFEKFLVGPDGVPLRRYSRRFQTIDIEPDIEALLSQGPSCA", "assay": "Primary qHTS Assay for Inhibitors of Recombinant Selenoprotein Glutathione Peroxidase 1 (GPX1) (AID 1845191); note: nearly all actives have a fitted effect of over 65% in size", "settings": "recombinant GPX1, GR-coupled NADPH fluorescence, 15 min; series mostly up to 48.8 µM", "outline": "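GPX1 10 nM, GR 100 nM, GSH 1 mM, NADPH 0.5 mM, CHP 0.5 mM (final). 30-min cpd preincubation, RT. Ex340/Em450 read t=0, t=15 min.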"}
{"smiles": "Nc1[nH]nc2nnc(-c3c(-c4ccccc4)nn4ccccc34)cc12", "Potency": "inactive"}
{"smiles": "C[C@@H]1CCO[C@H]2Cn3cc(C(=O)NCc4ccc(F)cc4F)c(=O)c(O)c3C(=O)N12", "Potency": "inactive"}
{"smiles": "c1ccc(CNc2nc(N3CCOc4ccccc43)nc3c2CCCC3)cc1", "Potency": "inactive"}
{"smiles": "CC1=C[C@@H]2[C@@H]([C@@H](O)C[C@@]3(C)[C@H]2C[C@@H](C)[C@]3(O)C(=O)CO)[C@@]2(C)Cc3cnn(-c4ccccc4)c3C=C12", "Potency": "inactive"}
{"smiles": "C[C@H](c1ccc(F)cc1CCCC(=O)O)N(c1cc(F)ccc1F)S(=O)(=O)c1ccc(Cl)cc1", "Potency": "inactive"}
{"smiles": "Cc1cc(-c2ncc(CC(=O)Nc3ccc(-c4cnccn4)cn3)cc2C)ccn1", "Potency": "inactive"}
{"smiles": "N#Cc1ccc(Oc2ccc3c(c2)COB3O)cc1", "Potency": "inactive"}
{"smiles": "COc1nc(C)cnc1NS(=O)(=O)c1cccnc1-c1ccc(-c2nnco2)cc1", "Potency": "inactive"}
{"smiles": "Cc1nc(C(=O)NCC(=O)O)c(O)c2ccc(Oc3ccccc3)cc12", "Potency": "inactive"}
{"smiles": "O=C(CCCN1CCN(c2ccc(F)cc2)CC1)NC1c2ccccc2CSc2ccccc21", "note": "(stereo not given)", "Potency": "inactive"}
{"smiles": "COc1ccc(-c2nc3ccc(C4=NNC(=O)CC4C)cc3[nH]2)cc1", "note": "(stereo not given)", "Potency": "inactive"}
{"smiles": "CN1C(=O)C(Cc2c[nH]c3ccccc23)NC1=S", "note": "(stereo not given)", "Potency": "inactive"}
{"smiles": "CC[C@H](CC#N)OC(=O)N[C@@H](C)c1cccc(NC(=O)Nc2ccc(-c3cnco3)c(OC)c2)c1", "Potency": "inactive"}
{"smiles": "COc1nccc(-c2c(-c3ccc(F)cc3)ncn2C2CCNCC2)n1", "Potency": "inactive"}
{"smiles": "CN1CCc2c(n(Cc3ccc(C(=O)NO)cc3)c3ccccc23)C1", "Potency": "inactive"}
{"smiles": "NS(=O)(=O)c1ccc(Nc2nc(OCC3CCCCC3)c3[nH]cnc3n2)cc1", "Potency": "inactive"}
{"smiles": "CN(C)CCCNC(=O)c1ccc(-c2cc(O)c3ncccc3c2)cc1", "Potency": "inactive"}
{"smiles": "CS(=O)(=O)c1ccc(C2=C(c3ccccc3)C(=O)OC2)cc1", "Potency": "inactive"}
{"smiles": "CNC(=O)c1c(-c2ccc(F)cc2)oc2cc(N(CCO)S(C)(=O)=O)c(C3CC3)cc12", "Potency": "inactive"}
{"smiles": "COc1ccc(Cn2ccc3ccc(C(=O)NO)cc32)cc1", "Potency": "inactive"}
{"smiles": "NS(=O)(=O)c1cc(Cl)c(Cl)c(S(N)(=O)=O)c1", "Potency": "inactive"}
{"smiles": "O=C(c1ccc(C(=O)N2CCC(N3CCCC3)CC2)c(Nc2ccccc2)c1)N1CCC(N2CCCC2)CC1", "Potency": "inactive"}
{"smiles": "CC1CCN(c2cc(N3CCN(C)CC3)ccc2NC(=O)c2cc(C#N)c[nH]2)CC1", "Potency": "inactive"}
{"smiles": "COc1cc(Nc2nc3ccccc3nc2NS(=O)(=O)c2ccc(NC(=O)c3ccc(C)c(OC)c3)cc2)cc(OC)c1", "Potency": "inactive"}
{"smiles": "CN1c2ccccc2C(=O)N2CCc3c([nH]c4ccccc34)C21", "note": "(stereo not given)", "Potency": "inactive"}
{"smiles": "Cc1ccc2c(c1)C(=O)[C@]1(O)CCN(c3ccccc3)C1=N2", "Potency": "inactive"}
{"smiles": "Cc1cc(C(C)Nc2ccccc2)c2nc(N3CCOCC3)cc(=O)n2c1", "note": "(stereo not given)", "Potency": "inactive"}
{"smiles": "CCNC(=O)c1noc(-c2cc(C(C)C)c(O)cc2O)c1-c1ccc(CN2CCOCC2)cc1", "Potency": "inactive"}
{"smiles": "CN1CCN(c2cccc(Nc3nc4c(-c5ccc(S(C)(=O)=O)cc5)cccn4n3)c2)CC1", "Potency": "inactive"}
{"smiles": "CCN1CCN(c2ccc(Nc3cc(N(C)C(=O)Nc4c(Cl)c(OC)cc(OC)c4Cl)ncn3)cc2)CC1", "Potency": "inactive"}
